Assay results as given in PubChem BioAssay.

Target: PEG-3 (UniProt Q6IN02)
Experiment: inhibition of PEG-3 promoter-driven reporter – cell-based, HeLa, luciferase, CREF/GAPDH counter-screen panel, dose response (AID 624167)
Settings: CREF/GAPDH counter-screens; HeLa PEG-Prom luciferase reporter, overnight, run 1, dose range 1, at 100 µM (top of the series) unless noted

PEG-3, sequence (Q6IN02 whole entry, looked up): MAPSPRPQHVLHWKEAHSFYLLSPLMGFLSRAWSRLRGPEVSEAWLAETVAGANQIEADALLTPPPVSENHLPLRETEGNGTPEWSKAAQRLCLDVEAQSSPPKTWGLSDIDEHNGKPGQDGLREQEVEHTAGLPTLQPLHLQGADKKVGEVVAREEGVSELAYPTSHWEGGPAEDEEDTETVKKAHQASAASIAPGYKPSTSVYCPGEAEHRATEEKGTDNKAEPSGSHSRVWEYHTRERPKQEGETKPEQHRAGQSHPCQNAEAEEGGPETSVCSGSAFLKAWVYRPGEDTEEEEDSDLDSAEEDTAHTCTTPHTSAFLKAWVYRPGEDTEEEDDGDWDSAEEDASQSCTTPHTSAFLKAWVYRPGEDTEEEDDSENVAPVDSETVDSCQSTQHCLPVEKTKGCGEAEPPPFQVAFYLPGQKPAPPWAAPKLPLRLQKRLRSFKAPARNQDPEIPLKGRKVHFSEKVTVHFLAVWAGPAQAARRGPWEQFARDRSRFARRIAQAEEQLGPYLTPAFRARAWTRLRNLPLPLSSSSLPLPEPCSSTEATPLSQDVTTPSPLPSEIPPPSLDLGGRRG

Compared with `COc1ccc(C2c3ccc4ccccc4c3Oc3ncn(CCO)c(=N)c32)cc1OC` (stereo not given), `COc1ccc2c(c1OC)C(=O)N1c3ccccc3C(=O)N(c3ccccc3F)C21` (stereo not given) is lower in inhibition: 99.1% for the first, 62.8% for the second.

Going from `Cc1ccc(S(=O)(=O)N(C)C)cc1NC(=O)c1cncc(Br)c1` to `CCN(c1ccccc1)S(=O)(=O)c1ccc(C(=O)N(CCCN(C)C)c2nc3cc4c(cc3s2)OCO4)cc1`, the inhibition rises from 82.4% to 97.6%.

Compared with `CCN(CC)CCN1CCN(c2cncc(-c3ccc4ccccc4c3)n2)CC1`, `COc1ccc(-c2cc(-c3ccc(F)cc3)nc(N3CCN(C)CC3)n2)cc1` is lower in inhibition: 98.9% for the first, 25.8% for the second.

Going from `O=C(Nc1cccc(S(=O)(=O)N2CCOCC2)c1)c1ccc2c(=O)n3c(nc2c1)CCCCC3` to `CCOc1cc(/C=N/Nc2nc(-c3cccc(S(=O)(=O)N4CCCC4)c3)cs2)ccc1O`, the inhibition falls from 96.5% to 77.8%.

Compared with `CC(C)n1nc(C(=O)Oc2cc(Cl)ccc2Cl)c2ccccc2c1=O`, `CN(CCOc1ccc(Cl)cc1)C(=O)c1cc(-c2ccco2)nc2ccccc12` is higher in inhibition: 98.6% for the first, 99.6% for the second.

Going from `CC(=O)c1ccc(Nc2nc(C(N)Cc3ccc(Cl)cc3)cs2)cc1` (stereo not given) to `CCCn1c(=N)n(CC(=O)c2ccc(Cl)cc2)c2ccccc21`, the inhibition rises from 99.5% to 101%.

Going from `Cc1ccc2[nH]c3c(c2c1)CCCC3NC(=O)CCl` (stereo not given) to `COc1ccc(NC(=O)N(C)[C@H]2C[C@H]3c4[nH]c5ccc(-c6cccc(C)c6)cc5c4CCN3C[C@H]2[C@H](C)O)cc1`, the inhibition rises from 97% to 98.4%.

`CCCc1nc2oc3c(NCCCN(C)C)ncnc3c2c2c1CCCC2` and `CN(C)CCCNc1ncnc2oc(-c3ccccc3)c(-c3ccccc3)c12` are the same in inhibition: 102% for the first, 102% for the second.

First: COc1ccccc1NC(=O)c1cc(-c2cc(OC)c(OC)c(OC)c2)nc2ccccc12
Second: COc1ccc(-c2cc(C(=O)N3CCN(c4ccccc4F)CC3)c3ccccc3n2)c(OC)c1
The inhibition of the first is higher: 47.9% for the first, 27.3% for the second.

Compared with `Cc1nn(-c2ccccc2)c2c1C(c1ccc([N+](=O)[O-])cc1)N1C(=N2)C(=O)Nc2ccccc21` (stereo not given), `N=c1c2c(-c3ccccc3)c(-c3ccccc3)n(Cc3ccccc3)c2ncn1CCO` is higher in inhibition: 10.2% for the first, 96.4% for the second.

First: COc1cc(CNC(C)(C)CO)cc(Br)c1OCc1ccc(Cl)cc1
Second: COc1ccc(CNCCC(c2ccccc2)c2ccc(OC(C)C)cc2)cc1OC (stereo not given)
The inhibition of the first is lower: 99% for the first, 101% for the second.

First: COCCn1c(C)cc(C(=O)CSc2nnc3ccccn23)c1C
Second: CCOC(=O)c1sc2nc(CSc3ccccc3)nc(N3CCCN(C)CC3)c2c1C
The inhibition of the first is lower: 98.8% for the first, 101% for the second.

First: Cn1nnnc1Sc1ncnc2scc(-c3ccc4c(c3)OCO4)c12
Second: COc1ccccc1N1CCN(C(=O)c2sc3ncnc(N4CCN(c5ccccn5)CC4)c3c2C)CC1
The inhibition of the first is higher: 102% for the first, 88.3% for the second.

First: CCN(CC)CCn1c2ccccc2c2cnc(N)c(C#N)c21
Second: Cc1ccc(-c2nnc(N3CCN(c4ccccn4)CC3)c3ccccc23)cc1
The inhibition of the first is higher: 101% for the first, 98% for the second.

Going from `CSc1ccc2c(c1)C(N1CCN(C)CC1)Cc1ccccc1S2` (stereo not given) to `CCN1CCN(Cc2c(O)ccc3c2O/C(=C\C=C\c2ccccc2)C3=O)CC1`, the inhibition falls from 102% to 99.1%.

First: CC(=O)c1cccc(NC(=O)c2cccc3c(-c4cccnc4)coc23)c1
Second: CC1=NN(c2cccc(C(=O)O)c2)C(=O)/C1=C\C=C/c1ccccc1
The inhibition of the first is lower: 36.4% for the first, 86.8% for the second.

Compared with `COc1ccc(-c2ccc3[nH]c4c(c3c2)CCN2C[C@@H]([C@H](C)O)[C@@H](N(C)C(=O)Nc3cc(Cl)cc(Cl)c3)C[C@@H]42)cc1`, `CCC(C)Sc1ccc(-c2nc3ccccn3c2NCc2ccccc2)cc1OC` (stereo not given) is higher in inhibition: 96.3% for the first, 102% for the second.

Compared with `Cc1nc2c(OCc3ccc(OC(F)F)cc3)cccn2c1N(C)C(=O)CCC1CCCC1`, `Cc1ccccc1NC(=O)Nc1nc(C(N)C2CCCCC2)cs1` (stereo not given) is higher in inhibition: 95.4% for the first, 98.9% for the second.

Compared with `CNCC[C@H](Oc1cccc2ccccc12)c1cccs1`, `COc1ccc(CCNC(=O)C(=O)NCC2CCCN2S(=O)(=O)c2ccccc2)cc1OC` (stereo not given) is lower in inhibition: 102% for the first, 97.2% for the second.

First: Cc1ccc2[nH]c(=O)c(C3C(C#N)=C(N)Oc4c3ccc3cccnc43)cc2c1 (stereo not given)
Second: O=C1CCC2S/C(=C/Nc3ccc(C(F)(F)F)cc3)C(=O)N12 (stereo not given)
The inhibition of the first is higher: 99.2% for the first, 87.1% for the second.
